High-throughput results deposited in PubChem by several laboratories.
Rows were chosen to be rich in hits. Some 4.2% of all compounds tested hit in one or more screens of this group.
MITF TRPM1 HTS = activators of MITF-driven TRPM1 promoter reporter, primary screen, cell-based, SK-MEL-5, luciferase, single point | activation, % at 12.5 µM | SK-MEL-5 TRPM1-promoter luciferase, 24 h; % of positive control, neutral wells = 0 | hit rate 0.75% among 300,000;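 active means mean activation of at least 80% with every replicate also reaching 80%; inconclusive means mean reaches 80% but some replicate falls short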;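 further: 0% = neutral control wells and 100% = parthenolide positive control wells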
esBAF inh = Bmi1 luciferase reporter increase in mESCs, primary screen, esBAF inhibitor project, mouse ES cells, Bmi1 luciferase knock-in, single point. 24 h; 100% = twice the neutral-well signal. reporter increase, % at 12.5 µM. hit rate 2% among 350,000. AID 602393, 2012; in the data active means activation above about 40%; inconclusive means no clear call, values can overlap the other calls;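 further: 0% = median of the plate's neutral control wells and 100% = double that signal; a rise in the Bmi1 reporter signal indicates esBAF inhibition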
GAA850 FXN act = FXN promoter activators, primary screen, cell-based, luciferase luminescence, HEK293 lucGAA850 | HEK293 lucGAA850 FXN promoter luciferase reporter, 24 h; percent of 10 µM SAHA response | activation, % at 6 µM | hit rate 0.56% among 360,000;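 active means activation above the average of all compounds screened plus 3 SD, cutoff fixed separately per campaign, cut at about 7.5% in these data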;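 further: 0% = DMSO wells and 100% = 10 µM SAHA wells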
Wnt act = Wnt/beta-catenin pathway activators, primary screen, cell-based, plate reader, single point. Wnt/beta-catenin reporter cell assay, activator. activation, % at 9.35 µM. hit rate 1.2% among 300,000; in the data active means activation above about 30%, passing the limit was not always enough; inconclusive means no clear call, values can overlap the other calls;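 further: 0% = neutral control wells and 100% = positive control wells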
AHR activator = AHR activators, primary screen, cell-based, luminescence, luciferase reporter, human; Aryl hydrocarbon receptor (Homo sapiens), P35869; AHR-responsive luciferase reporter cells; activation, % at 5 µM; hit rate 2.5% among 320,000; AID 2796, 2010; in the data active means activation above about 47%;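 further: 0% = vehicle wells and 100% = reference agonist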
Target sequence (P35869 whole entry, looked up): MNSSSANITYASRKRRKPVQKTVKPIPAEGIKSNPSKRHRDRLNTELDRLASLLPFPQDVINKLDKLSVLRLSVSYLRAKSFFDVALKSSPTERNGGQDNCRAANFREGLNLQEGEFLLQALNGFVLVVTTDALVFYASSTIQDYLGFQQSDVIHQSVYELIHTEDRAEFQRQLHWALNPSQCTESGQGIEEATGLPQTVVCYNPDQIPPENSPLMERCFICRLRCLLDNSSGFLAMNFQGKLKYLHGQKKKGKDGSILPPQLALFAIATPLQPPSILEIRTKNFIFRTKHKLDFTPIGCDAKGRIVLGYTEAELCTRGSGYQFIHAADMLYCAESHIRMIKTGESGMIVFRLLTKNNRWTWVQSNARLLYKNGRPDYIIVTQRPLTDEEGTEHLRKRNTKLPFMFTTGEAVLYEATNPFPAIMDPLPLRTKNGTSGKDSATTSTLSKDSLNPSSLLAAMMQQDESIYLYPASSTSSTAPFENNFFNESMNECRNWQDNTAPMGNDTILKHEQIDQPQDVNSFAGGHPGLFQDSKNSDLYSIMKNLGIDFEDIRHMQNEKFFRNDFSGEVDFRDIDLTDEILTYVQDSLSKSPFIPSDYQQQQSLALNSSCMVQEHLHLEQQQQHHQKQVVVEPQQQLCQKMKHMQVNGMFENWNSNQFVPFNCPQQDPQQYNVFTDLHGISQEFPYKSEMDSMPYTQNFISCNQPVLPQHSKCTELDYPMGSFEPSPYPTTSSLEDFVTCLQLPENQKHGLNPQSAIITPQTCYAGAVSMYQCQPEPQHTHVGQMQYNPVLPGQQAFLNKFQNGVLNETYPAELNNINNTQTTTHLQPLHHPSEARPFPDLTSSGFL
An asterisk follows results filed as active; ? = inconclusive; / = no result shown.

SMILES | MITF TRPM1 HTS | esBAF inh | GAA850 FXN act | Wnt act | AHR activator
C[C@H](CO)N1C[C@H](C)[C@H](CN(C)Cc2cccc(C(=O)O)c2)OCc2cn(nn2)CCCC1=O | / | -4 | / | / | /
c1ccc(CSc2ncnc3c2ncn3C2CCCCO2)cc1 (stereo not given) | 100* | 84* | 3 | -4 | /
Cc1ccc(-c2nnc(-c3cccnc3)o2)cc1 | ? | 20 | 4 | 27 | 2
COc1ccc(CCNC(=O)C2CCC(=O)N(CCc3ccc(OC)cc3)C2)cc1 (stereo not given) | 3 | 7 | -1 | 1 | 0
CC1=C(C(=O)Nc2ccc(C)cc2)C(c2ccco2)NC(=O)N1 (stereo not given) | -9 | -5 | -2 | 3 | 2
COc1ccc2oc(=O)cc(C)c2c1 | 10 | / | -2 | / | 6
O=C(NNS(=O)(=O)c1cc(Cl)cc(Cl)c1)c1sccc1-n1cccc1 | -1 | -9 | -1 | 1 | 35
C(=C\c1ccccn1)/c1ccncc1 | 25 | 32 | 2 | 4 | 1
N#CC1=C(SCC(=O)Nc2ccccc2)NC(=O)CC1c1ccco1 (stereo not given) | 54 | 79* | 2 | / | 6
Cn1cc(-c2nnc(-c3ccccc3)o2)c2ccccc21 | 17 | -15 | 2 | 42* | 49*
Cc1cc(Nc2ccccc2)n(-c2ccc(C(=O)O)cc2)n1 | 5 | / | 0 | 0 | 2
CC(C)(C)c1ccc(C(=O)CS(=O)(=O)c2ccccc2)cc1 | 108* | 9 | 7 | / | 4
COc1ccc(-c2nc(-c3ccc(Br)o3)no2)cc1 | 29 | -12 | 4 | 4 | 18
COc1ccccc1CNC(=O)COc1ccccc1C(=O)c1cnn(-c2ccccc2)c1 | 89* | 75* | 1 | 58* | 19
S=C(c1ccc(-c2ccc(Br)cc2)o1)N1CCOCC1 | / | / | 6 | 53* | 11
Cc1ccc(NC(=O)NCCN2C(=O)C3C4C=CC(C4)C3C2=O)cc1 (stereo not given) | 47 | 20 | 3 | 22 | 9
Cc1cc(C)cc(NC2=C(N)C(=O)c3ccccc3C2=O)c1 | -4 | ? | 2 | / | 55*
Cn1ccnc1C(O)c1ccccc1 (stereo not given) | 7 | -16 | 0 | -1 | 2
Cc1nc2ccc(NC(=O)Cc3ccccc3F)cc2s1 | 121* | / | 5 | -1 | 2
C=CCSc1nn2c(=O)c3ccccc3nc2s1 | / | 14 | 5 | 52* | 3
CCN1CCN(C(=O)c2cc3cc(F)ccc3[nH]2)CC1 | -1 | 3 | 2 | 1 | 65*
CC(=O)Nc1ccc(N2N=C(C)C(N=Nc3ccccc3)C2=O)cc1 (stereo not given) | -6 | / | 1 | -12 | 50*
COc1cc(C(=O)Nc2cccc(-c3nc4cc(C)ccc4o3)c2)cc(OC)c1OC | 24 | / | 0 | 8 | 5
Cc1cnc(NC(=O)c2ccc(-c3ccc([N+](=O)[O-])cc3)o2)s1 | 19 | 16 | -1 | 6 | 14
COc1ccc2nc(NC(=O)Nc3ccccc3OC)sc2c1 | 32 | / | -3 | 12 | 2
SMILES | MITF TRPM1 HTS | esBAF inh | GAA850 FXN act | Wnt act | AHR activator
C[C@H](O)C#Cc1cnc2c(c1)C(=O)N([C@@H](C)CO)C[C@@H](C)[C@@H](CN(C)Cc1cccc(F)c1)O2 | / | 7 | / | / | /
C(=C\c1nnc2c3ccccc3ncn12)/c1ccccc1 | 25 | / | 3 | 13 | 67*
CCn1ncc(C(=O)Nc2ccc(F)cc2)c1C | 15 | / | 4 | -3 | 60*
COc1ccc(-c2cc(=O)c3ccccc3o2)cc1 | 70 | 63* | 6 | -2 | 24
CCOC(=O)c1c(C)[nH]c(N=Nc2ccccc2)c1C | 71 | 89* | 5 | / | 4
C[C@H]1CN([C@@H](C)CO)C(=O)Cc2cc(NC(=O)C3CCCCC3)ccc2O[C@H]1CN(C)Cc1ccc2c(c1)OCO2 | / | 0 | / | / | /
Cc1ccc(C(=O)/C=C/c2c[nH]c3ccccc23)cc1 | 64 | -84 | 6 | 23 | 52*
CO[C@@H](CN(C)Cc1cc(F)ccc1F)[C@@H](C)CN([C@H](C)CO)S(=O)(=O)c1ccc(C)cc1 | / | -2 | / | / | /
COc1ccccc1N1C(=O)N(C(C)=O)C2C1Nc1ccccc1N2C (stereo not given) | -69 | -5 | 1 | -6 | 60*
CC(C)c1ccc(Nc2ncc3c(n2)CCN(C(=O)Nc2ccc(F)c(Cl)c2)C3)cc1 | / | 56* | -1 | -2 | /
COc1ccccc1C(=O)Nc1ccc(Br)c2cccnc12 | / | 8 | 0 | -1 | 47
NC(=O)NC[C@@H]1CC[C@@H](Cc2ccc(-c3ccccc3)cc2)O1 | 118* | 69* | 4 | / | /
O=C(C[C@@H]1CC[C@H]2[C@@H](COC[C@@H](O)CN2Cc2ccc(Oc3ccccc3)cc2)O1)N1CCCCC1 | / | 14 | / | / | /
C(=C\c1ccc2ccccc2n1)/c1ccccc1 | -56 | -53 | -2 | -15 | 41
Cc1nn(Cc2ccccc2)c(Cl)c1/C=N/NC(=O)c1cccnc1 | -15 | / | 4 | -1 | 52*
COc1ccc(C(=O)c2c[nH]c(C(=O)NCCCn3ccnc3)c2)cc1 | -5 | 5 | -3 | 40* | 31
N/C(=N\OC(=O)c1ccccc1Br)c1cccc([N+](=O)[O-])c1 | 65 | 3 | 5 | 43* | 19
O=C(N[C@@H]1CC[C@H](CCNS(=O)(=O)c2ccc(Cl)cc2)O[C@H]1CO)c1cccc(F)c1 | / | 3 | / | / | /
C[C@@H]1CN([C@H](C)CO)C(=O)c2cc(NC(=O)Cc3ccccc3)ccc2O[C@@H](C)CCCCO[C@@H]1CN(C)C(=O)Cc1ccccc1 | / | -5 | / | / | /
O=C1N=C(N2CCOCC2)S/C1=C1\C(=O)N(Cc2ccccc2)c2ccccc21 | 74 | 52* | 3 | 6 | 0
CNC(=O)c1ccsc1NC(=O)c1ccc(Cl)s1 | / | 16 | 1 | -2 | 66*
c1coc(-c2nnc3sc(-c4cccs4)nn23)c1 | / | -1 | 5 | / | 55*
OC1CCN(c2c3c(nc4cc(-c5cccc(F)c5)nn24)CCCC3)CC1 | 88* | 104* | 4 | 5 | 2
CN1C(=O)c2cc(NC(=O)c3ccc(F)cc3)ccc2OC[C@@H]2O[C@H](CC(=O)N3CCOCC3)CC[C@H]21 | / | -7 | / | / | /
COc1ccc(N/C=C/C(=O)c2ccc(C)cc2)c([N+](=O)[O-])c1 | / | -8 | 4 | -3 | -5
COc1ccc(NC(=O)Nc2ccc3c(c2)C(=O)N([C@@H](C)CO)C[C@@H](C)[C@@H](CN(C)S(=O)(=O)c2cn(C)cn2)OCCCC[C@@H](C)O3)cc1 | / | -3 | / | / | /
Cc1noc(C)c1NC(=O)N[C@H]1CC[C@@H](CCNC(=O)C2CC2)O[C@H]1CO | / | 4 | / | / | /
Nc1ccc2nc(C(F)(F)F)[nH]c2c1 | 5 | / | 0 | / | 14
CC(=O)c1ccc(OC(C)c2nc3ccccc3s2)cc1 (stereo not given) | 39 | 53* | 3 | 6 | 15
O=C(Nc1ccccc1)OCCOc1ccccc1 | 52 | 52* | 4 | / | -2
